HCMV antiviral: human cytomegalovirus inhibition | 410,000 tested, 4.5% active | activity change, negative = inhibition, % at 57.5 µM | HFF cells, HCMV-luciferase reporter, 72 h; stronger effect = lower value; in the data active = activity change below about -60%; inconclusive = no clear call, values can overlap the other calls; inactive = above about -39%
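Compounds were evaluated in HFFs infected with an HCMV luciferase reporter virus (MOI 1 PFU/cell). Luciferase in lysates collected 72 h post infection served as the replication measure.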
Pf growth 96h: P. falciparum growth inhibition at 96 hours; P. falciparum luciferase reporter growth, 96 h; 320,000 tested, 6.9% active; Potency, µM (top dose mostly 28.7 µM), without a hit: top-dose activity change, negative = inhibition, actives largely listed as inhibitors; note: potency is the fitted concentration of half-maximal effect
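Delayed-death screen, second-generation endpoint: infected erythrocytes, 2% hematocrit, 0.05% parasitemia final; 96 hours at 37 C, 5% CO2; luciferase detection reagent; luminescence decrease equals reduced growth.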
MARV entry inh: inhibitors of Marburg virus binding or cell entry; Marburg virus pseudotyped entry inhibition, cell reporter; Potency, µM (series often up to 37.8 µM), for the others: at the top dose activity change, negative = inhibition, hits mostly inhibitors; 300,000 tested, 1.8% active; AID 540276; calls by dose curve; tested in HEK293 cells; note: potency is the fitted concentration of half-maximal effect
Lassa entry inh: inhibitors of Lassa virus binding or cell entry; Lassa virus pseudotype entry inhibition, cell reporter; Potency, µM (doses to about 37.9 µM), without a hit: at the highest dose activity change, negative = inhibition, actives largely listed as inhibitors; 300,000 tested, 1.2% active; calls by dose curve; tested in HEK293 cells; note: potency is the fitted concentration of half-maximal effect; nearly all actives have a fitted effect of over 50% in size
Pf growth 48h: inhibits P. falciparum growth in the first generation, 48 h; P. falciparum luciferase growth in erythrocytes, 48 h; Potency, µM (highest dose often 28.7 µM), inactives show at the highest dose activity change, negative = inhibition, most hits filed as inhibitors; 310,000 tested, 5.9% active; note: potency is the fitted concentration of half-maximal effect
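Parasite viability was followed by luminescence of a genomically integrated firefly luciferase. Cultures held 0.1% parasitemia at 2% hematocrit (final), incubated under 5% CO2 at 37 C.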
HCV inhibitor: inhibitors of hepatitis C virus infection | 340,000 tested, 3.4% active | Huh7.5.1 HCVcc-Cre infection, luciferase reporter, 44 h | Potency, µM (series often up to 41.8 µM), for the others: top-dose activity change, negative = inhibition, hits mostly inhibitors; note: potency is the fitted concentration of half-maximal effect
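1,000 cells/well; 4 h culture; + compound; + HCVcc-Cre (~0.5 moi); 44 h; luciferase substrate, RT 15 min; read 15 sec.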
* marks the source's active call; other numbers are inactive results; ? = inconclusive; . = no result given; [ ] = remark or other dose. Sampled rows, rich in hits. Any-hit rate of the full collection: about 14%. Unless noted, calls come from the whole dose curve; as a rule, active = well fitted inhibition curve with a large enough effect; inconclusive = small, poorly fitted or top-dose-only effect, or another doubt; inactive = no such curve, though single readings can be large or run the other way. % is set by controls: 0 for no effect and ±100 for the full control effect.

SMILES	HCMV antiviral	Pf growth 96h	MARV entry inh	Lassa entry inh	Pf growth 48h	HCV inhibitor
O=C(CCN1CCOCC1)NNC(=O)/C(=C/c1ccccc1)NC(=O)c1ccccc1	1	20%	?	11µM*	15%	19%
C=Cn1cc[n+](CC(=O)c2cccs2)c1	19	6.6µM*	.	.	?	6%
COc1ccc(-c2noc(CSc3nc4ccccc4[nH]3)n2)cc1OC	-60*	.	-35%[46.1 µM]	-17%[46.1 µM]	.	.
Cc1ccc(CN2CCN(Cc3c(C)nn(C(C)C)c3C)CC2CCO)o1 (configuration not stated)	-99*	2%	.	.	1%	0%
CC(=O)NNc1ncnc2c1cnn2-c1ccc(C)c(Cl)c1	-21	8.3µM*	-16%[46.1 µM]	17%	124%	?
CC(C)CC1c2[nH]c3ccccc3c2CCN1C(=O)c1cnccn1 (configuration not stated)	2	?	2.8µM*	?	?	-6%
COc1ccc(N2CCN(Cc3cc(=O)oc4cc5c(cc34)CCCC5)CC2)cc1	0	-20%	0%	9%	-29%	-9%
COC(=O)[C@H](C)N1CC=CCOc2c(Cl)cc(Cl)cc2[S+]1(=O)[O-]	.	.	.	-4%[46.1 µM]	.	.
CC(C)=CCN1CCN(Cc2cnc(N3CCOCC3)s2)CC1CCO (configuration not stated)	15	12µM*	?	-11%	160%	-14%
COc1ccc(-c2cc(C(=O)Nc3c(C(=O)c4ccc(C)c(F)c4)oc4ccccc34)no2)cc1	12	.	?	2%[46.1 µM]	.	.
COC(=O)c1ccc(C2c3[nH]c4ccccc4c3C[C@H]3C(=O)N(C4CC4)CC(=O)N23)cc1 (some centres not stated)	6	?	.	.	?	-6%
Fc1ccc(N=C2NN=C(c3cc(F)ccc3F)CS2)cc1	-34	?	?	?	0%	?
CCOC(=O)C1=C[C@@H](C(C)(C)C)N(S(=O)(=O)c2ccc(OC)cc2)[C@H]1c1ccccc1	-34	.	.	.	.	.
Oc1cc2c(cc1CN1CCN(c3cccc(C(F)(F)F)c3)CC1)CCC2	-7	1.2µM*	-7%[46.1 µM]	-2%	1.7µM*	-2%
Cc1ccccc1CN1CCC(CNc2ncnc3onc(-c4ccc(Cl)cc4)c23)CC1	3	.	.	0%[46.1 µM]	.	.
NNC(=O)c1cc2cc3ccccc3nc2s1	-66*	13µM*	3%	-20%	?	25%
CCOC(=O)CC(=O)CSc1nc(-c2cccnc2)ccc1C#N	-23	.	6%	14%	10µM*	7%
CCCCn1c(N)c(N(CC)C(=O)COc2ccc(C#N)cc2)c(=O)[nH]c1=O	40	.	5%[46.1 µM]	9%[46.1 µM]	.	5%
O=C1N[C@@H](Cc2ccccc2)C(=O)N2[C@H]1C[C@]1(Br)c3ccccc3N(S(=O)(=O)c3ccc(F)cc3)[C@H]21	-1	.	.	.	.	10%
CCOC(=O)Cc1csc(NC(=O)/C=C\c2ccccc2Cl)n1	14	24%	?	?	31%	10µM*
CC1(C)CC(CC(=O)NNc2nc(-c3ccccc3)cs2)C(=O)O1 (configuration not stated)	-19	8%	1.3µM*	12%	-4%	6%
COc1cccc(CN(C)C(=O)c2[nH]c(C)c(C(C)=O)c2C)c1OC	-33	7.4µM*	?	-2%	12µM*	11µM*
COc1cc2c(cc1OC)CN(c1nc(CN3CCCC3)nc3sc(C)c(C)c13)CC2	-23	?	?	-5%	?	?
COCCN=C1NN=C(c2ccc(NC(C)=O)cc2)CS1	-67*	?	-17%[46.1 µM]	.	?	28%
Cc1ccc(C(=O)N2CCOCC2)cc1S(=O)(=O)N1CCCC1	-10	103%	-6%	6%	5%	.
SMILES	HCMV antiviral	Pf growth 96h	MARV entry inh	Lassa entry inh	Pf growth 48h	HCV inhibitor
COc1cccc(CNC(=O)CCCCCn2c(=O)[nH]c3cc(OC)c(OC)cc3c2=O)c1	-31	.	-1%[46.1 µM]	-15%[46.1 µM]	.	.
COc1cc2c(cc1OC)C(c1ccccc1)N(C(=O)c1cccc(S(C)(=O)=O)c1)CC2 (configuration not stated)	17	?	-11%[46.1 µM]	?	-24%	-1%
COc1cccc(C2CC(=O)N(c3ccc(F)cc3)C3=C2C(=O)OC3)c1OC (configuration not stated)	-7	.	3%[46.1 µM]	-25%[46.1 µM]	.	.
CCOc1cccc(-c2nnc3sc(C4CCCCC4)nn23)c1	?	10µM*	12%	?	9.3µM*	-18%
CCc1noc(C)c1C(=O)Nc1nc(-c2ccc(OC)cc2OC)cs1	?	2.3µM*	?	?	2.3µM*	?
C=CCOc1ccc(C(=O)/C=C2/C(=O)Nc3ccccc32)cc1	-69*	-5%	?	-19%[46.1 µM]	1%	-20%
CN(C)c1ccc(/C=C2/SC(=O)N(CCN=C3NS(=O)(=O)c4ccccc43)C2=O)cc1	24	-3%	20%	-24%	-5%	-26%
CCOC(=O)c1cnc2ccccc2c1Nc1ccc2c(c1)OCCO2	-70*	-1%	-29%	-25%	4.1µM*	?
CCN(CC)Cc1c(NC(=O)c2ccc(OC)cc2)sc2c1CCCC2	-90*	.	.	?	.	.
CCn1cc(C(=O)NCc2ccccc2Cl)c(=O)c2cc(S(=O)(=O)N3CCCCC3)ccc21	19	.	-3%[46.1 µM]	0%[46.1 µM]	.	.
O=C(Nc1sc2c(c1C(=O)O)CCCC2)c1ccc(Cl)cc1	17	-8%	6.3µM*	7.9µM*	56%	?

Compound activity from PubChem BioAssay.
